Where “and” joins values, the source holds several entries; their conditions need not be identical. Equal values may be shown once. Results filed as inconclusive are left out. Calls of active or inactive are those of the source. Calls follow the shape of the dose curve; as a rule, active = well fitted cell-killing curve with a large enough effect in the repeat runs; inconclusive = weak or mixed curves, or effect the other way; inactive = no such curve, though single readings can be large or run the other way.
Assay: qHTS assay for identifying genotoxic compounds that show differential cytotoxicity against isogenic chicken DT40 cell lines with known DNA damage response pathways - Rev3 mutant cell line (AID 743014); also: nearly all actives have a fitted effect of over 55% in size
Conditions: chicken DT40 Rev3-/- viability, CellTiter-Glo, 40 h; series mostly up to 68.4 µM
From the text: National Center for Advancing Translational Sciences [NCATS]
NIH Chemical Genomics Center [NCGC]
U.S. Environmental Protection Agency [EPA]
National Institutes of Environmental Health Sciences [NIEHS]
National Toxicology Program [NTP]
U.S. Food and Drug Administration [FDA]
DNA repair pathways play a critical role in cellular homeostasis by repairing DNA damage induced by endogenous processes and xenobiotics. Isogenic chicken DT40 cell lines deficient in different DNA repair pathways can be used to identify genotoxic compounds and aid in characterizing the nature of the DNA damage induced. Two DNA repair-deficient cell lines with disrupted genes, Rad54/Ku70 or Rev3, were used to screen the Tox21 10K compound library. Possible genotoxicity was based on the presence of a significant increase in cytotoxicity in one or more of the DNA repair-deficient cell lines compared to that observed in the parental DNA repair-proficient cell line. CellTiter Glo viability assay (Promega, Madison, WI) was used to measure cell viability in these cells after compound treatment. This assay includes the data from the Rev3 mutant cell line.
Tox21 Assay Protocol Summary:
300 DT40 mutant cells in 5 uL/well were dispensed into white, solid-bottom 1536-well plates using a Multidrop Combi (ThermoFisher Scientific, Waltham, MA) dispenser. After the assay plates were incubated at 37 C/5% CO2 for approximately 0.5 hour, 23 nL of compounds dissolved in DMSO, positive controls or DMSO only was transferred into the assay plate by a pintool work station (Kalypsys, San Diego, CA). The assay plates were incubated at 37 C/5% CO2 for 40 hours. After 5 uL per well of CellTiter-Glo reagent was added into each well of the assay plates, the plates were incubated for 30 min at room temperature and the luminescence intensity of the plates was measured using a ViewLux (PerkinElmer, Shelton, CT) plate reader.
Potency is read from the fitted curve at half-maximal effect.

Row | SMILES | Potency
1 | Cc1c(-c2ccc(O)cc2)n(Cc2ccc(OCCN3CCCCCC3)cc2)c2ccc(O)cc12 | 13.3 µM (active)
2 | O=C(O)CCCCCCC(=O)O | inactive
3 | CCOC(=O)[C@@](C)(N)Cc1ccc(O)c(O)c1 | inactive
4 | COc1cc(C=C2CCC/C(=C\c3ccc(O)c(OC)c3)C2=O)ccc1O | 11.9 µM (active)
5 | COC(=O)CC#N | inactive
6 | COCC(=O)O[C@]1(CCN(C)CCCc2nc3ccccc3[nH]2)CCc2cc(F)ccc2[C@@H]1C(C)C | 4.22 µM (active)
7 | O=Nc1ccc(NO)cc1 | inactive
8 | c1cc(OCC2CO2)cc(OCC2CO2)c1 (stereo not given) | 0.0763 µM (active)
9 | [O]=[Zr] | inactive
10 | CCCCCCCOC(=O)c1ccc(O)cc1 | 43.3 µM (active)
11 | CCCCCCCC/C=C\CCCCCCCC(=O)OCCOC(=O)CCCCCCC/C=C\CCCCCCCC | inactive
12 | NC(=O)C(=O)N/N=C/c1ccc([N+](=O)[O-])o1 | 11.9 µM (active)
13 | CC(C)(c1cc(Br)c(OCCO)c(Br)c1)c1cc(Br)c(OCCO)c(Br)c1 | 13.4 µM (active)
14 | c1ccc(Nc2cccc3ccccc23)cc1 | 61.9 µM (active) and 61.1 µM (active)
15 | O=C(NO)c1ccccc1 | 44.9 µM (active)
16 | C[C@@]12C(=O)OC(=O)[C@]1(C)C1CCC2O1 | inactive
17 | C/C=C/C(=O)Oc1c(CCCCCC(C)C)cc([N+](=O)[O-])cc1[N+](=O)[O-] | 3.44 µM (active)
18 | Cc1c(C)n(Cc2ccccc2)c2ccc(C(=O)OCCN(C)C)cc12 | 3.76 µM (active)
19 | CCOC(=O)N1CCC(=C2c3ccc(Cl)cc3CCc3cccnc32)CC1 | 7.5 µM (active) and 9.69 µM (active)
20 | CCCCC(CC)COC(=O)c1ccc(O)cc1 (stereo not given) | 43.1 µM (active) and 48.6 µM (active)

Row | SMILES | Potency
21 | NC(=O)c1ccccc1N | inactive
22 | CCCCCCCCCCCC(=O)N(CC)CC | 30.6 µM (active)
23 | C[C@]12CC[C@H]3C(=CCc4cc(O)ccc43)[C@@H]1CCC2=O | 54.5 µM (active)
24 | Cc1nc(Nc2ncc(C(=O)Nc3c(C)cccc3Cl)s2)cc(N2CCN(CCO)CC2)n1 | 9.44 µM (active)
25 | CC(CN(C)C)CN1c2ccccc2CCc2ccccc21 (stereo not given) | 12.7 µM (active)
26 | Cc1cc(Nc2ccc(O)cc2)ccc1N | 13.6 µM (active)
27 | CN(C)c1ccc(N=Nc2ccccc2C(=O)O)cc1 | inactive
28 | C=C1C(C)(C)[C@@]2(Cl)C(Cl)[C@]1(Cl)C(Cl)(Cl)C2(Cl)Cl (stereo not given in full) | 6.73 µM (active)
29 | CCN(CC)CCNc1ccc(CO)c2sc3ccccc3c(=O)c12 | 0.298 µM (active)
30 | COC(=O)NCCC[Si](OC)(OC)OC | 68.6 µM (active)
31 | N#CSCSc1nc2ccccc2s1 | 0.969 µM (active)
32 | CN(C)CCCN1c2ccccc2CCc2ccccc21 | 23.7 µM (active) and 9.69 µM (active)
33 | CCCCCCCCCCOCC(O)CN (stereo not given) | 6.68 µM (active)
34 | O=C1NC2CCCCN2C12CCN(CCCN1c3ccccc3CCc3ccc(Cl)cc31)CC2 (stereo not given) | 13.3 µM (active)
35 | CCN(CC)CCCN(c1ccccc1)C1Cc2ccccc2C1 | 0.944 µM (active)
36 | O=C(O)CCn1c2c(c3ccccc31)C[C@H](NS(=O)(=O)c1ccc(F)cc1)CC2 | inactive
37 | C=C(C)C(=O)OCCC[Si](Cl)(Cl)Cl | inactive
38 | O=C(Nc1ccc(Cl)cc1)Nc1ccc(Cl)c(C(F)(F)F)c1 | 5.31 µM (active)
39 | CC(COC(=O)c1ccccc1)OC(=O)c1ccccc1 (stereo not given) | inactive
40 | CCN=c1cc2oc3cc(NCC)c(C)cc3c(-c3ccccc3C(=O)OCC)c-2cc1C | 384 nM (active) and 137 nM (active)

Reference: PubChem BioAssay (Tox21)
